# HepG2 tox: counter-screen for TGF-b inhibitors: cytotoxicity in HepG2 cells; HepG2 CAGA-GFP viability, ATP luminescence, 18 h; Potency, µM (series often up to 46.1 µM), for inactives: at the highest dose activity change, negative = cytotoxicity, most hits filed as cytotoxic; 410,000 compounds, 0.76% hits; AID 588856; note: potency is the fitted concentration of half-maximal effect
#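 CellTiter-Glo luminescence gave cytotoxicity after 18 hours at 37 degrees C. The cells were HepG2 CAGA-GFP in 1% FBS DMEM, stimulated with 500 pg/mL TGF-beta after compound addition. %Activity was normalised to no-cell wells (complete cell-killing) and DMSO (no toxicity), and curves were fitted and classified.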
# TGFb SMAD3 inh: TGF-b pathway inhibition; HepG2 CAGA-GFP TGF-b/SMAD3 reporter, GFP fluorescence, 18 h; TGF-beta stimulated, 500 pg/mL final; Potency, µM (top dose mostly 46.1 µM), inactives show at the highest dose activity, negative = inhibition, hits mostly inhibitors; 410,000 compounds, 1.2% hits; AID 588855; note: potency is the fitted concentration of half-maximal effect; % is set by controls: 0 for no effect and ±100 for the full control effect; nearly all actives have a fitted effect of over 65% in size
#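 Cell-based qHTS in HEPG2 carrying a CAGA-GFP Smad reporter; compounds added before 500 pg/mL final TGF-beta, 18 h incubation at 37 degrees C, GFP fluorescence quantified per cell by imaging cytometry.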
# ASM inhibitor: inhibitors of human secretory acid sphingomyelinase; Potency, µM (series often up to 57.5 µM), for the others: top-dose activity change, negative = inhibition, most hits filed as inhibitors; P17405; placental ASM, HMU-PC fluorogenic substrate, 60 min; 340,000 compounds, 0.006% hits; note: potency is the fitted concentration of half-maximal effect
# Target sequence (P17405 47-631 limits assumed): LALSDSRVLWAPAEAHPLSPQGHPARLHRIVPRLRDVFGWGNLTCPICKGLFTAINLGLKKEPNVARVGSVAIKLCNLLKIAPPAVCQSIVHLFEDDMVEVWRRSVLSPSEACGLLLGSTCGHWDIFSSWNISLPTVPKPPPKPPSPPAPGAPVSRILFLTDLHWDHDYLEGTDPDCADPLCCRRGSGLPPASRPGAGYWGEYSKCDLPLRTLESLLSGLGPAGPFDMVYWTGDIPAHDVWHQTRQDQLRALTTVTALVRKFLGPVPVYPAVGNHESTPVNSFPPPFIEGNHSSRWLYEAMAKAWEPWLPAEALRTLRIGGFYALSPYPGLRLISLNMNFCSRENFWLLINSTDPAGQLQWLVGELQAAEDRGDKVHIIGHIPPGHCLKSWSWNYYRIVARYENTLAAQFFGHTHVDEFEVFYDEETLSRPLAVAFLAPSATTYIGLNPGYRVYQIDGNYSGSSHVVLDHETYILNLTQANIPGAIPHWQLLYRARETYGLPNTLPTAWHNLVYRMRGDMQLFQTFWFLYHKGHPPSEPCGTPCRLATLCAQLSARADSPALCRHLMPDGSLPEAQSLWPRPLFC
#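 Fluorogenic HMU-PC substrate (9 uM final) is turned over by placental ASM in 60 min at 37 C after a 10 min compound preincubation. Reaction ended by alkaline stop (pH 10), with fluorescence read at 386/447 nm.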
# IL1B secr inh: inflammasome signaling inhibition, IL-1 beta readout | THP-1 LPS/ATP IL-1B secretion, AlphaLISA, 16 h; stronger effect = lower value | activity change, % at 57.5 µM | 360,000 compounds, 4.7% hits | AID 743279; in the data active = activity change below about -50%; inconclusive = mostly about -30% to -49%; note: % is set by controls: 0 for no effect and ±100 for the full control effect
#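 Secreted IL-1B measured by AlphaLISA bead assay after 16 h compound exposure of THP-1 cells; compounds (final up to 57.5 uM) added 1 h before LPS (250 ng/mL) and ATP (1.25 mM) stimulation; lower signal means less secretion.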
# TDP1 cell CPT: DT40-hTDP1 cell growth loss with CPT; AID 686979; Potency, µM (highest dose often 46.2 µM), for the others: top-dose activity change, negative = growth inhibition, most hits filed as inhibitors; chicken DT40 Tdp1-/-;hTDP1 cells + 20 nM CPT, ATP luminescence, 48 h; 420,000 compounds, 12% hits; note: potency is the fitted concentration of half-maximal effect; % is set by controls: 0 for no effect and ±100 for the full control effect; nearly all actives have a fitted effect of over 55% in size
#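 Cell growth measured by CellTiter-Glo luminescence after a minimum 48 h, 37 C compound exposure with 20 nM CPT in Tdp1-knockout DT40 cells stably expressing hTDP1, seeded 400/well; qHTS titration format.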
# DT40 TDP1 no CPT: qHTS for Inhibitors of human tyrosyl-DNA phosphodiesterase 1 (TDP1): qHTS in cells in absence of CPT; DT40 Tdp1-/- hTDP1 cells, no CPT, ATP luminescence, 48 h; 420,000 compounds, 15% hits; Potency, µM (top dose mostly 46.2 µM), for the others: at the top dose activity change, negative = growth inhibition, actives largely listed as inhibitors; note: potency is the fitted concentration of half-maximal effect; % is set by controls: 0 for no effect and ±100 for the full control effect; nearly all actives have a fitted effect of over 55% in size
#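 Camptothecin absent (DMSO only). Human TDP1-complemented DT40 knockout cells, 400 cells/well, 37 °C for minimum 48 hr; ATP measured via CellTiter-Glo, 30 min dark incubation, luminescence.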
# Active calls of the source: *; i = inactive; ? = inconclusive; nt = no result given; [ ] = another dose, or the depositor's remark. The list is not random: actives were taken first. Their share in the collection is about 19%. Unless noted, calls come from the whole dose curve; as a rule, active = well fitted curve in the direction sought with a large enough effect; inconclusive = small, poorly fitted or top-dose-only effect, or another doubt; inactive = no such curve, though single readings can be large; an effect the other way counts as inactive or inconclusive.
SMILES,HepG2 tox,TGFb SMAD3 inh,ASM inhibitor,IL1B secr inh,TDP1 cell CPT,DT40 TDP1 no CPT
O=C(N/N=C/c1ccc(Br)s1)c1ccccc1[N+](=O)[O-],-21%,?,-6%,-4,0%,-28%
COc1ccc(Nc2oc(COc3cccc(C)c3)nc2C#N)cc1,-25%,-22%,-10%,-9,-26%,-27%
COc1ccc(C(CNC(=O)Cc2ccc(Cl)cc2)N2CCOCC2)cc1 (stereo unspecified),6%,-9%,nt,nt,-23%,-14%
Cn1c(=O)[nH]c(=O)c2[nH]cnc21,nt,nt,nt,nt,-12%,-4%
COc1ccc(OC)c(C(c2nnnn2C2CCCC2)N2CCN(c3ccc(F)cc3)CC2)c1 (stereo unspecified),-1%,20%,-2%,-6,?,?
Cc1ccc(-c2nc3scc(CCNS(=O)(=O)c4ccc(C)c(C)c4)n3n2)cc1,-31%,?,nt,nt,?,21µM*
CC(C)c1ccc(NC(=O)CN2C(=O)C3(SCC(=O)N3c3ccc(F)cc3)c3ccccc32)cc1 (stereo unspecified),-24%,-28%,nt,nt,?,?
Oc1ccc(CNc2ccc(F)cc2)c2cccnc12,-67%,?,-1%,-3,2.9µM*,1.6µM*
N#Cc1ccc(NC(=S)NCCN2CCOCC2)cc1,-10%,-1%,6%,1,-14%,-9%
O=C(Nc1ccon1)Nc1ccccc1C(F)(F)F,11%,2%,9%,-5,-11%,28%
CCCCC(=O)Nc1ccc(C(=O)Nc2nc(CC(=O)OCC)cs2)cc1,-30%,-2%,-2%,-11,22µM*,?
C#CCOCCOCCOCCNc1nc(N2CCN(C(=O)CCCCCCCCCCNC(=O)[C@@H](CCC(=O)O)n3cc(CCCCCN)nn3)CC2)nc(N2CCN(C(=O)CCCCCCCCCCNC(=O)[C@H](CCCCN)n3cc(C[C@@H](C)CC)nn3)CC2)n1,-81%,?,?,?,?,?
COc1cccc(C2CN(c3ccc(F)cc3F)N=C2c2cccs2)c1OC (stereo unspecified),-26%,-28%,i,14,16µM*,?
CC[n+]1c(S(=O)(=O)[O-])ccc2ccc(C)cc21,3%,10%,2%,19,-8%,0%
Cc1c(Cl)cccc1-n1ncc(C(=O)N2CCOCC2)c1C1CCN(C(=O)OC(C)(C)C)CC1,1%,0%,nt,nt,?,-17%
Cc1cnc(N=Nc2ccccc2)[nH]1,-20%,0%,-7%,-27,?,?
CCOC(=O)C1CN(C(=O)OCC)CC1=NNC(N)=O (stereo unspecified),-32%,-2%,nt,-5,-8%,-17%
O=C1CC2(CCN(C(=O)c3ccc(F)c(F)c3)CC2)Oc2ccccc21,6%,3%,-2%,-11,29µM*,?
Cc1cc(N2CCCCC2)nc2ccc(NC(=O)CCC(=O)N3CCN(c4ccccc4)CC3)cc12,-29%,?,nt,nt,?,21µM*
O=C(CSc1nccn1Cc1ccco1)Nc1cc(C(F)(F)F)ccc1Cl,-30%,?,nt,nt,?,?
CC1(C(=O)Nc2cccc(C(F)(F)F)c2)Cc2c(-c3ccccc3)ccnc2O1 (stereo unspecified),-36%,?,nt,13,?,?
CCOc1nc(-c2ccccc2)c2cc(Br)ccc2n1,3%,0%,6%,27,?,?
C[C@H]1CN([C@@H](C)CO)C(=O)c2cccc(NC(=O)Nc3ccc(C(F)(F)F)cc3)c2O[C@H]1CN(C)C,-12%,-14%,-4%,-9,21µM*,?
Nc1ccn([C@@H]2O[C@H](CNC(=O)[C@@H](N)CSCc3ccccc3)[C@@H](O)[C@H]2O)c(=O)n1,53%,24%,nt,13,-17%,-17%
CCc1ccc(NC(=O)CSc2nnc(-c3ccccc3)n2C)cc1,8%,12%,nt,nt,16µM*,-2%
SMILES,HepG2 tox,TGFb SMAD3 inh,ASM inhibitor,IL1B secr inh,TDP1 cell CPT,DT40 TDP1 no CPT
CCOc1cc(C)c(C(C)C)cc1S(=O)(=O)n1cnc(C)c1,-27%,-27%,-1%,23,?,?
COc1ccc(N2C(=O)Cc3c2nc(N)c(C#N)c3N)cc1,3%,-1%,1%,24,3%,4%
Cc1ccc(C2CC(=O)C(C=NCCN3CCN(C(=S)Nc4ccc(F)cc4)CC3)=C(O)C2)cc1 (stereo unspecified),22%,-1%,-3%,-4,-3%,?
CCOc1ccc(NC(=O)CSc2ccc3nnc(-c4cccnc4)n3n2)cc1,8%,-2%,1%,-5,-12%,?
Cc1ccccc1C(C)(O)c1cnc(C)n1Cc1ccccc1 (stereo unspecified),-1%,-1%,nt,-4,21µM*,12µM*
CC(=O)CSc1ccc(-c2nc3ccccc3[nH]2)cn1,10µM*,-1%,-1%,-58*,10µM*,8.2µM*
Cc1ccc(C)c(N2CCN(c3ncccc3[N+](=O)[O-])CC2)c1,-24%,?,-3%,-51*,17%,-26%
COc1ccc(C2c3ccc4ccccc4c3Oc3ncn(Cc4ccco4)c(=N)c32)cc1OC (stereo unspecified),12%,2%,-24%,?,23µM*,16µM*
CCCCCCS(=O)[C@H]1CS(=O)(=O)C[C@@H]1S(=O)CCCCCC (stereo partly specified),-3%,12%,-4%,-14,23µM*,?
CCOC(=O)CCCCC(=O)c1[nH]c(=O)[nH]c1C[n+]1ccc(C)cc1,-5%,?,0%,?,8%,11%
C=CCC(CC(O)COCCC)C(=O)NNC(=S)Nc1ccccc1 (stereo unspecified),2%,0%,3%,-6,4.6µM*,2.3µM*
COc1ccc(NS(=O)(=O)c2ccc(C)c(C(=O)N(C)CC(=O)Nc3cccc(OC)c3)c2)cc1,0%,14%,-1%,-21,?,?
O=C(O)CCCN1C(=O)/C(=C/c2ccncc2)SC1=S,-3%,-7%,-2%,-80*,?,?
CCCc1nc2cccnc2n1C1CCN(C(=O)Cn2nccc2C)CC1,nt,nt,nt,nt,5%[9.04 µM],-19%
Cc1ccc(-n2ncc(C(=O)N3CCCCC3)c2C2CCN(C(=O)OC(C)(C)C)CC2)c(C)c1,2%,-2%,nt,nt,?,?

# High-throughput results as filed in PubChem.
